# Assay outcomes as filed in PubChem.
# DT40 TDP1 no CPT: qHTS for Inhibitors of human tyrosyl-DNA phosphodiesterase 1 (TDP1): qHTS in cells in absence of CPT; DT40 Tdp1-/- hTDP1 cells, no CPT, ATP luminescence, 48 h; Potency, µM (top dose mostly 46.2 µM), without a hit: at the highest dose activity change, negative = growth inhibition, hits mostly inhibitors; hit rate 15% among 420,000; AID 686978, 2013; note: nearly all actives have a fitted effect of over 55% in size
#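 Camptothecin absent (DMSO only). Human TDP1-complemented DT40 knockout cells, 400 cells/well, 37 °C for minimum 48 hr; ATP measured via CellTiter-Glo, 30 min dark incubation, luminescence.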
# DT40 TDP1 CPT: DT40-hTDP1 cell growth loss with CPT; hit rate 12% among 420,000; chicken DT40 Tdp1-/-;hTDP1 cells + 20 nM CPT, ATP luminescence, 48 h; Potency, µM (series often up to 46.2 µM), without a hit: at the top dose activity change, negative = growth inhibition, hits mostly inhibitors; note: nearly all actives have a fitted effect of over 55% in size
#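 Chicken DT40 Tdp1-/- cells complemented with human TDP1, 400 cells/well, exposed to compounds plus 20 nM camptothecin for at least 48 h at 37 C; viability read as ATP content by CellTiter-Glo luminescence.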
# HT1080-NT tox: kills 2HG-producing HT-1080-NT fibrosarcoma cells | HT-1080-NT fibrosarcoma viability, CellTiter-Glo ATP luminescence, 48 h | Potency, µM (doses to about 46.1 µM), without a hit: top-dose activity, negative = less viability, hits mostly cytotoxic | hit rate 1.6% among 360,000 | AID 686970;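 note: NT is the 2HG producing partner of a matched IDH1 knockdown line; 0% = DMSO-treated cells and -100% = media-only wells without cells; nearly all actives have a fitted effect of over 55% in size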
#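 Luminescent CellTiter-Glo readout after 48 hours of compound exposure at 37 degrees C defined viability of HT-1080-NT cells. Activity was normalized to DMSO wells and cell-free media wells; concentration-response curves were fitted and assigned curve classes.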
# KB-V1 MDR tox: KB-V1 MDR subline cytotoxicity; KB-V1 MDR cells viability, CellTiter-Glo, 72 h; Potency, µM (top dose mostly 46.1 µM), most hits filed as cytotoxic; hit rate 3.4% among 400,000; note: nearly all actives have a fitted effect of over 60% in size
#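 Cells of the MDR subline KB-V1 are plated, dosed with compound at multiple concentrations, and incubated 72 h at 37 degrees C; CellTiter-Glo is then added and luminescence read after 10 min.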
# KB-3-1 tox: KB-3-1 parental cell cytotoxicity | KB-3-1 viability, CellTiter-Glo ATP luminescence, 72 h | Potency, µM (doses to about 46.1 µM), actives largely listed as cytotoxic | hit rate 1.4% among 400,000 | AID 1347075; note: nearly all actives have a fitted effect of over 60% in size
#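 Using CellTiter-Glo luminescence, growth of non-resistant KB-3-1 adenocarcinoma cells is assessed 72 h after pin-tool compound addition at 37 °C. Normalized responses across the concentration series yield fitted curves.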
# HT1080 IDH1KD tx: toxicity to HT-1080 IDH1 knockdown cells (counter line). HT-1080 IDH1 knockdown viability, ATP luminescence, 48 h. Potency, µM (highest dose often 46.1 µM), for the others: top-dose activity, negative = toxicity, usual class: cytotoxic. hit rate 2% among 360,000;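 note: 0% = DMSO wells and -100% = cell-free medium wells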
#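 Cytotoxicity counter-line: IDH1KD HT-1080, 48 h, CellTiter-Glo. Curves classed by r2, magnitude and activity.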
# * = called active by the depositor; i = inactive; ? = inconclusive; . = no result given; [ ] = dose if it differs, or a comment. Hits are enriched below; roughly 19% of the tested compounds scored in any of these assays. Calls come from the whole dose curve; as a rule, active = well fitted curve in the direction sought with a large enough effect; inconclusive = small, poorly fitted or top-dose-only effect, or another doubt; inactive = no such curve, though single readings can be large; an effect the other way counts as inactive or inconclusive. Unless noted, % is set by controls: 0 for no effect and ±100 for the full control effect; potency is the fitted concentration of half-maximal effect.
SMILES,DT40 TDP1 no CPT,DT40 TDP1 CPT,HT1080-NT tox,KB-V1 MDR tox,KB-3-1 tox,HT1080 IDH1KD tx
COCCn1c(SCc2ccc(Cl)cc2)nc2c1c(=O)[nH]c(=O)n2C,?,8%,-24%,?,i,?
COc1cccc(Nc2ncc3nc(-c4cc(F)cc(F)c4)c(=O)n(CCC#N)c3n2)c1,16µM*,12µM*,.,.,.,.
C/[N+]([O-])=C\c1cccc(OCCN2CCN(c3ncc(C(F)(F)F)cc3Cl)CC2)c1,?,-8%,-30%,i,i,-3%
Clc1cccc2sc(N3CCN(c4ccccc4)CC3)nc12,21µM*,23µM*,-3%,i,i,-1%
COC(=O)c1sc2ccccc2c1-n1cccc1C(=O)C(=O)Nc1ccc(F)cc1,-26%,14%,-3%,i,i,-1%
Cc1ccc(C(=O)Nc2cccc(-c3nc(CNC(=O)c4cccc(N(C)C)c4)c(C)o3)c2)s1,16µM*,4%[9.04 µM],.,.,.,.
CCOCCC(=O)Nc1ccc2c(c1)c(=O)n(C)n2C/C=C/c1ccccc1,3.3µM*,4.6µM*,?,?,6.5µM*,4.1µM*
Cc1ccc(-c2nnn3c2nc(Cl)c2ccccc23)cc1,4.6µM*,2.9µM*,-7%,i,i,0%
Cc1oc2ccc(O)c(CN(C)Cc3ccccc3)c2c1C(=O)Nc1ccccc1,8.2µM*,9.2µM*,.,.,.,.
COc1ccc(NC(=O)N(Cc2cc3cc(OC)ccc3[nH]c2=O)CC2CCCO2)cc1 (centres undefined),?,?,-8%,i,i,0%
C=C(C)c1cccc(C(C)(C)NC(=O)Nc2cc(C)ccn2)c1,?,?,-5%,16µM*,?,-13%
COCCn1c(=O)c(CCc2ccccc2)nc2cnc(Oc3ccc(OC)cc3)nc21,-19%,-7%,.,.,.,.
COc1ccccc1C(=O)N[C@@H]1c2ccccc2C2(CCN(Cc3cccnc3)CC2)[C@H]1O,?,6%[9.04 µM],.,.,.,.
CN1CCc2c(sc(NC(=O)Cc3ccc(F)cc3)c2C(N)=O)C1,7%,20%,4%,i,i,7%
O=C(CSc1nc2ccccc2c(=O)n1-c1ccc(F)cc1)Nc1ccc(Cl)c(S(=O)(=O)N2CCOCC2)c1,16µM*,?,2%,i,i,-7%
CCCn1c(=O)c2ccccc2n2c(SCC(=O)c3cc(C)n(CCOC)c3C)nnc12,-29%,-4%,-3%,i,i,1%
CN(C)c1ccc(NS(=O)(=O)c2ccc(Cl)cc2)cc1,?,18µM*,-5%,i,i,-9%
CN(C(=O)COC(=O)c1cc(NS(=O)(=O)c2cc([N+](=O)[O-])ccc2Cl)ccc1O)C1CCCCC1,-6%,-25%,-21%,i,i,-22%
O=C(N/N=C/c1ccccn1)c1cc(Br)ccc1O,?,?,-20%,i,i,?
CC1CCN(C(=O)Cn2c(SCC(=O)Nc3nccs3)nc3ccccc32)CC1,-11%,-29%,-4%,4.6µM*,i,-3%
Cc1nc(C(F)(F)F)c(C(=O)NC(=O)Nc2ccccc2)s1,-19%,-2%,-1%,i,i,-3%
Cn1cc(C(=O)C(=O)N2CCCc3ccccc32)c2ccccc21,13µM*,16µM*,?,?,?,?
CCOc1ccc(N(CC(=O)NC(C)(C)C)C(=O)c2ccco2)cc1,-23%,7%,0%,?,i,5%
CC1(OC(=O)C2CCCC2)C(=O)C=C2C=C(c3ccsc3)N(C3CCCC3)C=C2C1=O (centres undefined),?,?,-11%,i,i,-1%
COc1ccc(-c2csc3ncnc(N4CCN(CCO)CC4)c23)cc1,?,-23%,-2%,i,i,-19%
COc1ccc2[nH]c(C)c(CCNC(=S)Nc3cccc(C)c3C)c2c1,21µM*,?,-7%,i,i,-3%
Cn1nccc1C(=O)N1CCN(c2ccccc2F)CC1,15%,10%,24%,i,i,-1%
CN(Cc1ccccc1F)C(=O)c1cccc(NC(=O)CC2SC(N3CCCCC3)=NC2=O)c1 (centres undefined),23µM*,18µM*,-8%,i,i,-10%
